Compound activity: PubChem, several laboratories
An excerpt weighted towards active compounds, which were near 2% of everything screened.
ARNT TACC3 PPI – disruptors of ARNT/TACC3 protein interaction, primary screen, biochemical, AlphaScreen, single concentration; Transforming acidic coiled-coil-containing protein 3 (Homo sapiens), Q9Y6A5; AlphaScreen His-ARNT PAS-B/GST-TACC3 binding, luminescence; TACC3 fragment carries E629A point mutation; inhibition, % at 9.99 µM; 390,000 compounds, 0.66% hits; AID 623870, 2012;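 active = mean inhibition of replicates at least 50% and at least half of replicates each reaching 50%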;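 also: 0% = complete ARNT plus TACC3 wells and 100% = ARNT alone without TACC3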
Neddylation inh – inhibitors of cullin neddylation, primary screen, biochemical, TR-FRET, uHTS, NAE and Ubc12 | NEDD8-conjugating enzyme Ubc12 (Homo sapiens) + NEDD8-activating enzyme E1 regulatory … | inhibition, % at 25 µM | 360,000 compounds, 0.58% hits; in the data active = inhibition above about 36%
NadD inh – inhibitors of S. aureus NadD, primary screen, biochemical, colorimetric, uHTS; AID 602399, 2012; inhibition, % at 20 µM; 360,000 compounds, 0.78% hits; purified NadD enzyme, colorimetric absorbance read-out; Nicotinate-nucleotide adenylyltransferase NadD (Staphylococcus aureus N315); in the data active = inhibition above about 26%
sPLA2-III inh – human group III sPLA2 inhibitors, primary screen, biochemical, QFRET, BODIPY PC-A2 liposome substrate. Group 3 secretory phospholipase A2 (Homo sapiens), Q9NZ20. QFRET BODIPY PC-A2 liposome hydrolysis, fluorescence. inhibition, % at 12.2 µM. 370,000 compounds, 0.56% hits. AID 743126, 2013;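 active = inhibition above mean plus 3 SD of compounds lying within the high and low control bounds, cut at about 19% in these data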;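 also: 0% = median of test compound wells and 100% = no enzyme DMSO wells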
DAGLB inhibitor – DAGLB lipase inhibitors, primary screen, biochemical, fluorescence, HTS. Diacylglycerol lipase-beta (Homo sapiens), Q8NCG7. HEK293T DAGLB membrane lysate, EnzChek fluorogenic substrate. inhibition, % at 5.17 µM. 340,000 compounds, 0.059% hits; in the data active = inhibition above about 34%;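 also: 0% = enzyme with vehicle and 100% = wells lacking enzyme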
Neddyl inh conf – blockade of NEDD8 conjugation to cullin – biochemical, TR-FRET, single concentration, confirmation; shares compounds with Neddylation inh; TR-FRET cullin neddylation biochemical assay; calls only at 25 µM; 1,800 compounds, 13% hits; AID 652217, 2013; in the data active = inhibition above about 40%;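 also: neddylation substrate is the cullin 1 ring ligase complex with SKP2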
* hit, by the source's call; i = inactive; · = no result given; + = active, no number.

SMILES	ARNT TACC3 PPI	Neddylation inh	NadD inh	sPLA2-III inh	DAGLB inhibitor	Neddyl inh conf
O=C(NCc1ccccc1)c1nc(-c2c(F)cccc2F)oc1-c1ccccc1	·	44*	·	7	·	·
Cc1cc(C)nc(-n2nc(C)c3c(C(=O)O)cc(-c4cccc(Br)c4)nc32)n1	-3	40*	-4	0	-2	i
C(=C\c1ccc2nncn2c1)/c1ccccc1	·	45*	8	-15	·	+
N#Cc1ccccc1OCC(=O)N1N=C(c2cccs2)CC1c1ccco1 (configuration not stated)	-59	51*	-5	-11	0	i
COc1cccc(-c2ccc(C#N)c(OC(=O)c3ccc(Cl)cc3)n2)c1	0	41*	4	0	1	i
O=C(NNC(=S)NC(=O)c1ccccc1[N+](=O)[O-])c1ccc(Cl)cc1Cl	5	-30	6	14	0	·
CO[C@@H]1CN(C)C(=O)c2ccc(NC(=O)c3cnccn3)cc2OC[C@@H](C)NC[C@H]1C	-1	·	·	·	·	·
NC(=O)c1cnn2c(-c3cccc(C(F)(F)F)c3)ccnc12	2	48*	-5	-1	·	i
O=C1CCC/C(=N\NC(=O)c2ccc(CSc3cccc4cccnc34)cc2)C1	9	46*	2	-17	-3	i
Cc1cccc(NS(=O)(=O)c2ccc(C3CCCCC3)cc2)n1	-11	38*	-2	-35	0	i
COc1ccc2oc(=O)c(-c3nnc(NCc4ccco4)s3)cc2c1	-2	45*	4	1	-1	i
C/C=C/c1cnc2c(c1)C(=O)N([C@@H](C)CO)C[C@@H](C)[C@@H](CN(C)C(=O)C1CCCCC1)O2	-7	·	·	·	·	·
COCCNc1nc2ccccc2nc1NS(=O)(=O)c1ccc(C)cc1C	-14	38*	0	-3	1	+
COc1ccc(S(=O)(=O)Nc2cccc(-c3ccc(N4CCCCCC4)nn3)c2)cc1OC	2	-91	23	-29	1	·
Cc1cc(=O)oc2cc(OCC(=O)N3CCCC3)ccc12	1	48*	-5	6	-7	i
O=C(Cc1ccncc1)Nc1ccc2c(c1)[C@@H]1C[C@H](CC(=O)N3CCCCC3)O[C@@H](CO)[C@@H]1O2	0	·	·	·	·	·
C[C@@H]1CN([C@@H](C)CO)C(=O)c2cc(NS(=O)(=O)c3cccs3)ccc2O[C@H]1CN(C)C(=O)Nc1ccc(C(F)(F)F)cc1	-2	·	·	·	·	·
COc1ccccc1OCC(=O)N/N=C/c1cccc2cccnc12	78*	-14	-3	1	-1	·
O=C(c1ccncc1)N1C[C@@H]2[C@H](c3ccccc31)[C@@H](CO)N2C(=O)Nc1ccc(F)cc1	-1	·	·	·	·	·
Clc1cccc(N/N=C/c2ccc(N3CCOCC3)s2)c1	-2	41*	12	3	0	i
CO[C@@H]1CN(C)C(=O)c2ccc(NC(=O)C3CCOCC3)cc2OC[C@H](C)NC[C@@H]1C	17	·	·	·	·	·
COc1ccc(-c2nc(-c3ccccn3)ncc2S(C)(=O)=O)cc1	14	3	-4	-3	0	·
Cn1c(=O)n(C)c2cc(S(=O)(=O)Nc3ccccc3C(=O)O)ccc21	2	42*	-8	8	-4	i
Cc1nnc(NC(=O)c2ccc(F)c(S(=O)(=O)N3CCOCC3)c2)s1	-14	-1	-6	-6	4	·
O=C(O)c1cccc(Nc2c3ccccc3nc3ccccc23)c1	6	41*	0	4	0	i
